Only some compounds are listed: those with a hit (about 6.9% of all), similar ones and a draw of the others.
HP1b binding inh = blocks HP1-beta chromodomain binding to methylated histone tails; P83916; AlphaScreen HP1-beta / biotin-H3K9me3 peptide binding; Potency, µM (series often up to 114 µM), inactives show top-dose activity change, negative = inhibition, usual class: inhibitors; hit rate 0.56% among 390,000; AID 540317; also: nearly all actives have a fitted effect of over 70% in size
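Compound inhibition of the preformed complex between 50 nM HP1-beta and 50 nM biotinylated H3K9me3 peptide was read by AlphaScreen. Buffer was PBS pH 7.4 with 0.01% Tween-20. Incubations ran 30 min at room temperature, with 10 ug/mL donor/acceptor beads.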
JMJD2A Tudor inh = JMJD2A Tudor domain (human) inhibition; O75164; AlphaScreen JMJD2A-Tudor / H3K4me3 peptide binding; Potency, µM (titrated, usually from 114 µM), for the others: top-dose activity change, negative = inhibition, hits mostly inhibitors; hit rate 4.4% among 390,000; also: % is scaled to controls: 0 for no effect and ±100 for the full control effect; nearly all actives have a fitted effect of over 50% in size
Target sequence (O75164 whole entry, looked up, the tested form may be a part): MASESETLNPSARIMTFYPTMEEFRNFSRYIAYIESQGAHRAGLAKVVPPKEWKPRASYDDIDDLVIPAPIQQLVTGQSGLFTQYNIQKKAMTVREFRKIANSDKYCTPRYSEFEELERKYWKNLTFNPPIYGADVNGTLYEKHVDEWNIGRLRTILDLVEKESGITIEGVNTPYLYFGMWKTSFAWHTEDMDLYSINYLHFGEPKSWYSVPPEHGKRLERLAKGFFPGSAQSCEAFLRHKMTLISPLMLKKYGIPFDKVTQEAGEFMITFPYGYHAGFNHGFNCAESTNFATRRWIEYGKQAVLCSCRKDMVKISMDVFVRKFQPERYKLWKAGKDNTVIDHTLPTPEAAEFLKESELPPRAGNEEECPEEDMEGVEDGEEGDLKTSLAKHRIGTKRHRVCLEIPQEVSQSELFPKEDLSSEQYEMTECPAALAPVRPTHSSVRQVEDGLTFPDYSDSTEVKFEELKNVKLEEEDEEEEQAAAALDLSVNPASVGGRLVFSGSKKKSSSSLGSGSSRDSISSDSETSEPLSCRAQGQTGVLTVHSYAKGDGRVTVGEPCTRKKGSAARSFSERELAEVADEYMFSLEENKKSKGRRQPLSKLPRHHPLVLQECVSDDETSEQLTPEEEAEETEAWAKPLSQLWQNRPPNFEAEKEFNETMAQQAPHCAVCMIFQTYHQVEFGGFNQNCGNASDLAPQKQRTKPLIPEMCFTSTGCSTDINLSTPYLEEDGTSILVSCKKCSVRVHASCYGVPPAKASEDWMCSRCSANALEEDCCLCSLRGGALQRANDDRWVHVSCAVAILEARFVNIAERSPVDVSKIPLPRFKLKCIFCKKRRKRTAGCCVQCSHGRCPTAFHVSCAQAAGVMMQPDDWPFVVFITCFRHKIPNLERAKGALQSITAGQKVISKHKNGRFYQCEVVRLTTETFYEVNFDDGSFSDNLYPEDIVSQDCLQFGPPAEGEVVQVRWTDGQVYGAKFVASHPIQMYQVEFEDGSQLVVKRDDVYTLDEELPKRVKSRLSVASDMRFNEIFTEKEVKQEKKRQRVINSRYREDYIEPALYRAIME
PLK1 PBD inh = PLK1 (human) polo-box domain binding inhibition; P53350; Plk1 PBD binding of FITC phosphopeptide, fluorescence polarization; Potency, µM, for inactives: max response, negative = inhibition, actives largely listed as inhibitors; hit rate 2.8% among 360,000; AID 720504; also: series mostly up to about 57 µM; % is scaled to controls: 0 for no effect and ±100 for the full control effect; nearly all actives have a fitted effect of over 65% in size
L3MBTL1 block = inhibitors of human L3MBTL1. Q9Y468. AlphaScreen L3MBTL1–H3K9me1 peptide binding. Potency, µM (top dose mostly 57.1 µM), inactives show at the top dose activity, negative = inhibition, hits mostly inhibitors. hit rate 0.66% among 230,000; also: % is scaled to controls: 0 for no effect and ±100 for the full control effect; nearly all actives have a fitted effect of over 60% in size
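L3MBTL1 (50 nM) pre-complexed 30 min with biotinylated H3(1-15)K9me1 peptide (75 nM), then compounds added for 30 min at room temperature; AlphaScreen streptavidin donor/nickel chelate acceptor beads (10 ug/mL final) read after 30 min dark incubation.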
VDR inh = vitamin D3 receptor (human) inhibition; VDR-SRC2-3 peptide fluorescence polarization, 2 h; Potency, µM, without a hit: max response, negative = inhibition, usual class: inhibitors; AID 504847; P11473; hit rate 0.93% among 400,000; also: % is scaled to controls: 0 for no effect and ±100 for the full control effect
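The screen uses fluorescence polarization to detect compounds that interfere with recruitment of the SRC2-3 coactivator peptide to VDR; plates are read after 2 h at room temperature.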
BAZ2B block = BAZ2B (human) inhibition; AlphaScreen BAZ2B-H3K14Ac peptide displacement; hit rate 4.4% among 360,000; Q9UIF8; Potency, µM (titrated, usually from 114 µM), for inactives: at the top dose activity change, negative = inhibition, actives largely listed as inhibitors; AID 504333; also: % is scaled to controls: 0 for no effect and ±100 for the full control effect; nearly all actives have a fitted effect of over 60% in size
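AlphaScreen displacement of biotin-H3(5-23)K14Ac peptide (50 nM final) from BAZ2B (50 nM final) in PBS pH 7.4, 0.01% Tween-20; complex preformed 30 min RT, then compounds (top 110 uM) 30 min RT, beads 20 min dark.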
* = called active by the depositor; u = inconclusive; x = not tested or not shown; [ ] = another dose, or the depositor's remark. Calls follow the shape of the dose curve; as a rule, active = well fitted curve in the direction sought with a large enough effect; inconclusive = small, poorly fitted or top-dose-only effect, or another doubt; inactive = no such curve, though single readings can be large; an effect the other way counts as inactive or inconclusive. Potency is read from the fitted curve at half-maximal effect.

SMILES	HP1b binding inh	JMJD2A Tudor inh	PLK1 PBD inh	L3MBTL1 block	VDR inh	BAZ2B block
O=C(CN1C(=O)S/C(=C\c2ccccn2)C1=O)Nc1ccccc1	29%	-5%	-12%	x	-2%	-8%
O=C(O)c1ncc(-c2ccccc2)cn1	u	10µM*	-6%	-13%	-12%	x
O=S(=O)(NNc1ccc(F)cc1F)c1cccc(Cl)c1	u	10µM*	u	x	-27%	u
O=C(Nc1nnc(C2=COCCO2)o1)c1ccc([N+](=O)[O-])cc1	41%	50µM*	-1%	x	11%	35µM*
Cc1cc(OCc2n[nH]c(=S)n2-c2ccccc2)ccc1Cl	8%	u	-27%	0%	12%	-7%
CN(C)c1nc(=NCc2ccco2)ss1	15%	-4%	2.7µM*	-4%	28µM*	-19%
Cc1nc2sc(C(=O)N(C)Cc3ccccc3)c(NC(=O)c3ccccc3)c2c(C)c1Cl	23%	-10%	x	x	3%	-18%
N#Cc1ccccc1OCC(=O)OCC(=O)c1c[nH]c2ccccc12	21%	-27%	-1%	0%	17%	0%
Cc1ccc2nc(/C(C#N)=C/c3ccc(O)c(O)c3)[nH]c2c1	u	16µM*	u	x	u	7.9µM*
Oc1cccc(/C=N/N=C/c2cccc(O)c2O)c1O	14%	-24%	3%	-2%	-16%	-31%
CCn1cc(C(=O)O)c(=O)c2cc(F)c(N3CCN(C(=S)NC(=O)c4ccc(F)cc4)CC3)cc21	42%	-19%	-20%	12%	30%	u
Cc1ccccc1N=Cc1cccc(O)c1O	u	40µM*	-18%	2.5µM*	14µM*	40µM*
Oc1ccccc1/C=N/Nc1nccnc1Cl	33%	u	0%	x	3%	35µM*
CC1(C(=O)Nc2cccnc2)Cc2c(-c3cccc(C(F)(F)F)c3)ccnc2O1 (stereo not drawn)	x	x	1%	x	x	x
O=C1c2ccccc2C(=O)C12OC2c1ccc(Cl)cc1Cl (stereo not drawn)	8%[57 µM]	-14%	-27%	-4%	89µM*	-3%
COc1ccccc1NC(=O)C(=O)NCC(c1ccc2c(c1)OCO2)N1CCOCC1 (stereo not drawn)	23%[57 µM]	u	x	x	-16%	-3%
N#Cc1ccc(CS(=O)(=O)c2nnnn2-c2ccccc2)cc1	x	x	x	x	45µM*	x
O=C(Nc1cccc(F)c1)N1CC2(CCN(C(=O)c3ccncc3)CC2)C1	x	x	x	x	18%	x
O=C(O)C1CC(=O)N(c2ccc3c(c2)OCCO3)C1 (stereo not drawn)	u	3.2µM*	3µM*	x	-22%	u
Cc1ccc2nc(SCc3cn4cccnc4n3)[nH]c2c1	u	u	27µM*	13%	u	11%
CCOC(=O)C1(C)CCCN1C(=O)c1ccc(C(=O)OC)cc1 (stereo not drawn)	x	x	1%	x	x	x
COc1ccccc1NC(=O)CSc1ccc(-c2ccccn2)nn1	23%	3.5µM*	-9%	x	17%	3.2µM*
CCc1ccc(CN/C=C/C(=O)c2ccc(Br)cc2)cc1	40%	-3%[11.4 µM]	24µM*	x	-12%	40%
COc1c(CC=C(C)C)cc(C2CC(=O)c3c(O)cc(O)cc3O2)cc1CC=C(C)C (stereo not drawn)	-5%	u	-7%	x	-24%	-8%
COCCCn1c(C(=O)N2CCOCC2)cc2c(=O)n3ccccc3nc21	26%	-2%	-6%	x	17%	-9%
SMILES	HP1b binding inh	JMJD2A Tudor inh	PLK1 PBD inh	L3MBTL1 block	VDR inh	BAZ2B block
CCN(CC(=O)N1CCc2ccccc2C1)S(=O)(=O)c1ccc2ccccc2c1	27%	-2%	-7%	x	1%	6%
CCCN1/C(=C2/SC(=S)N(CC)C2=O)C=Cc2ccccc21	u	3.2µM*	-9%	x	16%	2µM*
Cc1cccc(N2C(=O)CC(Sc3nc(C)cc(C)n3)C2=O)c1 (stereo not drawn)	60%	-6%	-19%	x	-5%	u
CC1(C(=O)Nc2cccc3cccnc23)CCN1Cc1ccccc1OC(F)F (stereo not drawn)	x	x	-1%	x	x	x
Cn1nnnc1SCCNCc1ccc(OCc2ccc(Cl)cc2)cc1	38%	-25%	x	x	-11%	-31%
CC(=O)OCCCNc1cc(SCc2ccco2)c2nonc2c1[N+](=O)[O-]	u	50µM*	u	u	79µM*	u
CCC(C)Sc1nc2c(c(=O)[nH]c(=O)n2C)n1CCc1ccccc1 (stereo not drawn)	15%	6%	-1%	-8%	16%	9%
COC(=O)Cc1n[nH]c(=S)[nH]c1=O	0%	79µM*	-5%	2%	-18%	-34%
COc1ccc([N+](=O)[O-])cc1NS(=O)(=O)c1cccc(C(=O)O)c1	21%	32µM*	-5%	3%	5%	-16%
CCOC(=O)CC(=O)CSc1ccc2nnc(-c3cccc(F)c3)n2n1	12%	-1%	-5%	-1%	1%	-3%
CC(=O)c1ccc(S(=O)(=O)NCC(=O)N2CCN(C/C=C/c3ccccc3)CC2)cc1	5%	-27%	27µM*	0%	-16%	-4%
COc1ccc(C(C)(C)C)cc1NC(=O)CNc1cccc2ccccc12	u	45µM*	13%	-15%	-12%	u
OC(COCC1COc2ccccc2O1)CN1CCN(c2ccccc2)CC1 (stereo not drawn)	-5%	u	1%	0%	1%	79µM*
Clc1ccccc1Cn1cccc1C1=NC(Cc2ccccc2)CO1 (stereo not drawn)	78%	14%	x	x	-16%	x
N#CC1=C2SCN(C3CCCCC3)CN2C(=O)CC1c1ccc(Br)cc1 (stereo not drawn)	u	16µM*	x	x	18µM*	x
OCCCn1c(-c2ccccc2)n[nH]c1=S	24%	28µM*	-7%	-18%	14%	-3%
CCN1/C(=C/C=C/c2oc3ccc(-c4ccccc4)cc3[n+]2CC)Oc2ccc(-c3ccccc3)cc21	-20%	u	-110%	-89%	23%	28µM*
Cc1oc2ccc(O)c(CN(C)Cc3ccccc3)c2c1C(=O)Nc1cccc(Cl)c1C	16%	-10%	x	x	1%	-5%
CC(=O)c1c(C)[nH]c(C(=O)NCCc2ccccc2)c1C	-1%	-31%	-14%	-4%	7%	u
CSc1ccccc1-c1nnc(-c2ccccc2)o1	39%	15%	-15%	16%	2%	16%
N#CC(c1ccc(Cl)cc1)c1ncc(C(F)(F)F)cc1Cl (stereo not drawn)	67%	36%	-9%	40%	-19%	6%
CCc1ccc(NC(=O)CSc2nc(NS(=O)(=O)c3ccccc3)cc(=O)[nH]2)cc1	41%	-14%	4%	u	20%	50µM*
CCOC(=O)CNC(=O)c1cccnc1	32%	14%[11.4 µM]	24µM*	1%	-4%	u

Screening results from PubChem.
